# According to PubChem BioAssay AID1159580 (chemical genetic matrix, 2015):
# Where “and” joins values, the source holds several entries; their conditions need not be identical. Equal entries are not always repeated. Screen size: about 5,500 compounds; about 2,000 (36%) were called active. Another 18% or so got no clear call; they are omitted. Some of the results follow. A number with no mark means an inactive call. No stated cut-off is given here; in the data, active means normalized growth mostly below about 0.91 (no sharp cut-off); inconclusive means no clear call, values can overlap the other calls; inactive means mostly above about 0.92.
# Assay: chemical genetic growth profiling, strain panel (AID 1159580);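 further: tested at 20 µM; growth read once vehicle control cultures reached saturation at 30 °C; 1 = growth at the plate median or of vehicle wells; lower values mean less growth of the strain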
# Details: S. cerevisiae deletion strains, growth OD
smiles,measurement,setting,value
COc1c2occc2c(OC)c2c(=O)cc(C)oc12,normalized growth,"locus YAL021C, strain ccr4, active compounds read low",0.992
same,normalized growth,"locus YAL026C, strain drs2, active compounds read low",0.985
same,normalized growth,"locus YAL030W, strain snc1, active compounds read low",0.992
same,normalized growth,"locus YBL061C, strain skt5, active compounds read low",0.992
same,normalized growth,"locus YBR009C, strain hhf1, active compounds read low",0.963
same,normalized growth,"locus YBR021W, strain FUR4, active compounds read low",0.958
same,normalized growth,"locus YBR023C, strain chs3, active compounds read low",0.97
same,normalized growth,"locus YBR171W, strain sec66, active compounds read low",0.987
same,normalized growth,"locus YBR229C, strain ROT2, active compounds read low",1.01
same,normalized growth,"locus YBR231C, strain swc5, active compounds read low",0.944
same,normalized growth,"locus YBR279W, strain paf1, active compounds read low",0.978
same,normalized growth,"locus YCL011C, strain gbp2, active compounds read low",0.967
same,normalized growth,"locus YCL016C, strain dcc1, active compounds read low",0.986
same,normalized growth,"locus YCL029C, strain bik1, active compounds read low",0.998
same,normalized growth,"locus YCL061C, strain MRC1, active compounds read low",0.995
same,normalized growth,"locus YCL069W, strain vba3, active compounds read low",0.977
same,normalized growth,"locus YCR088W, strain abp1, active compounds read low",0.991
same,normalized growth,"locus YDL005C, strain med2, active compounds read low",0.989
same,normalized growth,"locus YDL035C, strain GPR1, active compounds read low",1.05
same,normalized growth,"locus YDL040C, strain nat1, active compounds read low",0.992
same,normalized growth,"locus YDL074C, strain BRE1, active compounds read low",1.06
same,normalized growth,"locus YDL101C, strain DUN1, active compounds read low",1.02
same,normalized growth,"locus YDL134C, strain PPH21, active compounds read low",1.05
same,normalized growth,"locus YDL185W, strain tfp1, active compounds read low",1.01
same,normalized growth,"locus YDL192W, strain arf1, active compounds read low",1.01
same,normalized growth,"locus YDR001C, strain nth1, active compounds read low",0.991
same,normalized growth,"locus YDR069C, strain doa4, active compounds read low",0.985
same,normalized growth,"locus YDR101C, strain arx1, active compounds read low",0.988
same,normalized growth,"locus YDR137W, strain rgp1, active compounds read low",1.01
same,normalized growth,"locus YDR159W, strain sac3, active compounds read low",0.97
same,normalized growth,"locus YDR162C, strain NBP2, active compounds read low",1.02
same,normalized growth,"locus YDR195W, strain ref2",1.14
same,normalized growth,"locus YDR297W, strain sur2, active compounds read low",0.979
same,normalized growth,"locus YDR318W, strain mcm21, active compounds read low",1.01
same,normalized growth,"locus YDR334W, strain swr1, active compounds read low",0.994
same,normalized growth,"locus YDR335W, strain msn5, active compounds read low",0.987
same,normalized growth,"locus YDR388W, active compounds read low",1
same,normalized growth,"locus YDR392W, strain spt3, active compounds read low",0.734 (active)
same,normalized growth,"locus YDR502C, strain sam2, active compounds read low",1.01
same,normalized growth,"locus YEL003W, strain gim4, active compounds read low",0.938
same,normalized growth,"locus YEL037C, strain rad23, active compounds read low",0.99
same,normalized growth,"locus YEL061C, strain CIN8 (second series), active compounds read low",0.981
same,normalized growth,"locus YER015W, strain faa2, active compounds read low",0.977
same,normalized growth,"locus YER016W, strain bim1, active compounds read low",0.994
same,normalized growth,"locus YER110C, active compounds read low",1
same,normalized growth,"locus YER111C, strain swi4, active compounds read low",1
same,normalized growth,"locus YER155C, strain BEM2 (second series), active compounds read low",0.881
same,normalized growth,"locus YER155C, strain BEM2, active compounds read low",1
same,normalized growth,"locus YER167W, strain BCK2, active compounds read low",1.01
same,normalized growth,"locus YFR010W, strain ubp6, active compounds read low",0.986
same,normalized growth,"locus YGL078C, strain dbp3, active compounds read low",1.01
same,normalized growth,"locus YGL086W, strain mad1, active compounds read low",1
same,normalized growth,"locus YGL167C, strain pmr1, active compounds read low",0.997
same,normalized growth,"locus YGL173C, strain kem1, active compounds read low",0.977
same,normalized growth,"locus YGL227W, strain vid30, active compounds read low",0.99
same,normalized growth,"locus YGL240W, strain doc1, active compounds read low",0.955
same,normalized growth,"locus YGL248W, strain PDE1, active compounds read low",1.04
same,normalized growth,"locus YGL253W, strain hxk2, active compounds read low",0.958
same,normalized growth,"locus YGR135W, strain pre9, active compounds read low",1
same,normalized growth,"locus YGR252W, strain gcn5, active compounds read low",0.965
same,normalized growth,"locus YHR013C, strain ard1, active compounds read low",0.975
same,normalized growth,"locus YHR027C, strain rpn1, active compounds read low",0.987
same,normalized growth,"locus YHR030C, strain SLT2, active compounds read low",1.02 and 0.987
same,normalized growth,"locus YHR079C, strain IRE1 (second series), active compounds read low",1
same,normalized growth,"locus YHR079C, strain IRE1, active compounds read low",0.996
same,normalized growth,"locus YHR094C, strain hxt1, active compounds read low",1.01
same,normalized growth,"locus YHR129C, strain ARP1, active compounds read low",1.01
same,normalized growth,"locus YHR142W, strain chs7, active compounds read low",0.949
same,normalized growth,"locus YHR200W, strain rpn10, active compounds read low",1.04
same,normalized growth,"locus YIL066C, strain RNR3, active compounds read low",1.02
same,normalized growth,"locus YIL073C, strain SPO22, active compounds read low",1.13
same,normalized growth,"locus YIL125W, strain kgd1, active compounds read low",1.02
same,normalized growth,"locus YIR030C, strain dcg1, active compounds read low",1.01
same,normalized growth,"locus YJL092W, strain hpr5, active compounds read low",0.996
same,normalized growth,"locus YJL095W, strain BCK1 (second series), active compounds read low",0.993
same,normalized growth,"locus YJL095W, strain BCK1, active compounds read low",1.03 and 1
same,normalized growth,"locus YJL115W, strain asf1, active compounds read low",0.996
same,normalized growth,"locus YJL129C, strain trk1, active compounds read low",1.01
same,normalized growth,"locus YJL134W, strain LCB3, active compounds read low",1.01
same,normalized growth,"locus YJL154C, strain vps35, active compounds read low",0.995
same,normalized growth,"locus YJL164C, strain tpk1, active compounds read low",0.965
same,normalized growth,"locus YJL166W, strain qcr8, active compounds read low",0.945
same,normalized growth,"locus YJL168C, strain set2, active compounds read low",1.01
same,normalized growth,"locus YJL187C, strain SWE1 (second series), active compounds read low",1.02
same,normalized growth,"locus YJL187C, strain SWE1, active compounds read low",0.99
same,normalized growth,"locus YJR043C, strain POL32, active compounds read low",1.03
same,normalized growth,"locus YJR066W, strain TOR1, active compounds read low",0.931
same,normalized growth,"locus YJR075W, strain HOC1, active compounds read low",1.03
same,normalized growth,"locus YKL009W, strain mrt4, active compounds read low",0.991
same,normalized growth,"locus YKL068W, active compounds read low",1.01
same,normalized growth,"locus YKL085W, strain MDH1 (second series), active compounds read low",1.01
same,normalized growth,"locus YKL085W, strain MDH1, active compounds read low",1.01
same,normalized growth,"locus YKL160W, strain elf1, active compounds read low",0.963
same,normalized growth,"locus YKR001C, strain vps1, active compounds read low",1.02
same,normalized growth,"locus YKR026C, strain gcn3, active compounds read low",0.995
same,normalized growth,"locus YKR091W, strain srl3, active compounds read low",0.998
same,normalized growth,"locus YLL001W, strain dnm1, active compounds read low",0.949
same,normalized growth,"locus YLL026W, active compounds read low",0.999
same,normalized growth,"locus YLL041C, strain sdh2, active compounds read low",0.998
same,normalized growth,"locus YLR027C, strain aat2, active compounds read low",0.99
same,normalized growth,"locus YLR039C, strain RIC1, active compounds read low",1.18
same,normalized growth,"locus YLR058C, strain SHM2, active compounds read low",1.01
same,normalized growth,"locus YLR102C, strain apc9, active compounds read low",1.01
same,normalized growth,"locus YLR113W, strain HOG1, active compounds read low",1.07
same,normalized growth,"locus YLR221C, strain rsa3, active compounds read low",0.963
same,normalized growth,"locus YLR258W, strain gsy2, active compounds read low",0.943
same,normalized growth,"locus YLR262C, strain YPT6 (second series), active compounds read low",0.985
same,normalized growth,"locus YLR268W, strain sec22, active compounds read low",0.999
same,normalized growth,"locus YLR320W, strain mms22, active compounds read low",0.941
same,normalized growth,"locus YLR342W, strain FKS1, active compounds read low",0.994
same,normalized growth,"locus YLR357W, strain rsc2, active compounds read low",1.01
same,normalized growth,"locus YLR370C, strain arc18, active compounds read low",0.996
same,normalized growth,"locus YLR371W, strain rom2, active compounds read low",1.02
same,normalized growth,"locus YLR384C, strain iki3, active compounds read low",0.986
same,normalized growth,"locus YLR418C, strain cdc73, active compounds read low",1.04
same,normalized growth,"locus YML016C, strain PPZ1, active compounds read low",1.01
same,normalized growth,"locus YML032C, strain rad52, active compounds read low",1
same,normalized growth,"locus YML120C, strain ndi1, active compounds read low",0.972
same,normalized growth,"locus YML124C, strain tub3, active compounds read low",0.999
same,normalized growth,"locus YMR058W, strain fet3, active compounds read low",0.975
same,normalized growth,"locus YMR078C, strain ctf18, active compounds read low",1.02
same,normalized growth,"locus YMR125W, strain sto1, active compounds read low",1.04
same,normalized growth,"locus YMR129W, active compounds read low",1
same,normalized growth,"locus YMR205C, strain PFK2, active compounds read low",0.985
same,normalized growth,"locus YMR223W, strain ubp8, active compounds read low",0.992
same,normalized growth,"locus YMR231W, strain pep5, active compounds read low",0.999
same,normalized growth,"locus YMR307W, strain GAS1, active compounds read low",1.17
same,normalized growth,"locus YNL067W, strain RPL9B, active compounds read low",0.986
same,normalized growth,"locus YNL071W, strain lat1, active compounds read low",0.912 (active)
same,normalized growth,"locus YNL128W, strain TEP1, active compounds read low",1.02
same,normalized growth,"locus YNL153C, strain GIM3, active compounds read low",1
same,normalized growth,"locus YNL183C, strain NPR1, active compounds read low",0.949
same,normalized growth,"locus YNL209W, strain ssb2, active compounds read low",0.977
same,normalized growth,"locus YNL233W, strain BNI4, active compounds read low",1.03
same,normalized growth,"locus YNL248C, strain rpa49, active compounds read low",0.989
same,normalized growth,"locus YNL250W, strain rad50, active compounds read low",1.05
same,normalized growth,"locus YNL271C, strain bni1, active compounds read low",1.01
same,normalized growth,"locus YNL298W, strain CLA4, active compounds read low",1.02
same,normalized growth,"locus YNL307C, strain MCK1, active compounds read low",1
same,normalized growth,"locus YNL322C, strain KRE1 (second series), active compounds read low",0.998
same,normalized growth,"locus YNR049C, strain mso1, active compounds read low",1
same,normalized growth,"locus YNR052C, strain pop2, active compounds read low",1.01
same,normalized growth,"locus YOL012C, strain htz1",1.05
same,normalized growth,"locus YOL147C, strain pex11, active compounds read low",1.01
same,normalized growth,"locus YOR001W, strain rrp6, active compounds read low",0.946
same,normalized growth,"locus YOR061W, strain CKA2, active compounds read low",1.02
same,normalized growth,"locus YOR069W, strain VPS5, active compounds read low",1
same,normalized growth,"locus YOR070C, strain gyp1, active compounds read low",0.988
same,normalized growth,"locus YOR080W, strain dia2, active compounds read low",0.987
same,normalized growth,"locus YOR083W, strain WHI5, active compounds read low",0.942
same,normalized growth,"locus YOR106W, strain vam3, active compounds read low",0.966
same,normalized growth,"locus YOR136W, strain idh2, active compounds read low",1.02
same,normalized growth,"locus YOR144C, strain elg1, active compounds read low",1.01
same,normalized growth,"locus YOR184W, strain ser1, active compounds read low",1.02
same,normalized growth,"locus YOR231W, strain MKK1, active compounds read low",0.997
same,normalized growth,"locus YOR265W, strain rbl2, active compounds read low",0.989
same,normalized growth,"locus YOR270C, strain vph1, active compounds read low",0.839
same,normalized growth,"locus YOR290C, strain snf2, active compounds read low",0.958
same,normalized growth,"locus YOR316C, strain cot1, active compounds read low",1.03
same,normalized growth,"locus YPL051W, strain arl3, active compounds read low",0.972
same,normalized growth,"locus YPL078C, strain atp4, active compounds read low",0.951
same,normalized growth,"locus YPL106C, strain sse1, active compounds read low",0.961
same,normalized growth,"locus YPL240C, strain hsp82, active compounds read low",0.989
same,normalized growth,"locus YPL241C, strain CIN2, active compounds read low",1.01
same,normalized growth,"locus YPL256C, strain CLN2, active compounds read low",1.03
same,normalized growth,"locus YPR119W, strain clb2, active compounds read low",1.01
same,normalized growth,"locus YPR141C, strain kar3, active compounds read low",1.01
same,normalized growth,"locus YPR163C, strain tif3, active compounds read low",0.992
same,normalized growth,"locus YPR167C, strain met16, active compounds read low",1.02
same,normalized growth,"strain wtn01, active compounds read low",0.999
